Experimental data from PubChem BioAssay.
Measured potencies and affinities stand elsewhere. Results filed as inconclusive are left out.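 Rule for the calls: active = falling signal with fitted half-maximal potency no higher than twice the top valid tested dose; inconclusive = poor fit quality, or flat fit spanning -70% to -30%; inactive = potency over limit, rising signal, or flat fit inside 30%.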

Assay: Cryptococcus neoformans growth inhibition, dose response, Alamar Blue, cherry-picks (AID 686998)
Details: 24 h; series mostly up to 35 µM; activity change, negative = inhibition: at the top concentration

Activity change, negative = inhibition, inactive:
O=C(NCCN1CCCCC1)[C@@H]1N[C@@H]2c3ccc(-c4ccncc4)c(=O)n3C[C@@H]2[C@H]1CO -35.3%, CCCC(=O)Nc1ccc2c(c1)C(=O)N(C)C[C@H](OC)[C@@H](C)CN(C(=O)c1cccnc1)[C@H](C)CO2 -22.3%, CC(C)CC#Cc1cnc2c(c1)C(=O)N([C@H](C)CO)C[C@H](C)[C@@H](CN(C)Cc1cccc(F)c1)O2 50%, Cc1noc(C)c1NC(=O)Nc1ccc2c(c1)C(=O)N([C@@H](C)CO)C[C@H](C)[C@H](CN(C)CC1CCCCC1)O2 -18.5%, C[C@H]1CN([C@@H](C)CO)C(=O)c2ccccc2-c2ccccc2CO[C@H]1CN(C)S(=O)(=O)c1cccc(C#N)c1 -12.2%, COc1ccccc1CNC(=S)NCc1ccc(Cl)cc1 -38.3%, CC(C)NC(=O)Nc1ccc2c(c1)CC(=O)N([C@@H](C)CO)C[C@@H](C)[C@H](CN(C)C(=O)Nc1ccc3c(c1)OCO3)O2 21.2%, CC(C)CC#Cc1cnc2c(c1)C(=O)N([C@H](C)CO)C[C@H](C)[C@H](CN(C)C(=O)c1cccnc1)O2 27.5%, C[C@@H]1CCCCO[C@@H](CN(C)C(=O)Nc2ccc3c(c2)OCO3)[C@@H](C)CN([C@H](C)CO)C(=O)c2cc(NC(=O)Nc3cccc4ccccc34)ccc2O1 54.3% [at 30 µM], Cc1ccc(NC(=O)N2CCCC2C(=O)Nc2c(C)cc(C)cc2C)cc1 (configuration not stated) 0%, COCCNC(=O)C[C@@H]1C[C@H]2c3cc(NC(=O)C4CCOCC4)ccc3O[C@H]2[C@H](CO)O1 18.5%, COc1cccc(NC(=O)N2C[C@H](O)COC[C@H]3O[C@@H](CC(=O)NCc4ccccc4F)CC[C@@H]32)c1 -40.2%
